Shown are actives, neighbours in structure and some others; about 22% of the full set was active somewhere.
CYP2C19 activ: human CYP2C19 activators, primary screen, biochemical, luminescence; recombinant CYP2C19, luciferin-H EGE luminescence; hits give high values; 0 = fully inhibited enzyme, 1 = untreated enzyme; activation factor at 5 µM; 96,000 tested, under 10 active; AID 1025, 2008;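 active = activation factor of at least 2 at 5 µM in the primary screen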;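 also: 0 = wells with 2.5 mM tranylcypromine and 1 = vehicle-only wells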
Target sequence (P33261 whole entry, looked up): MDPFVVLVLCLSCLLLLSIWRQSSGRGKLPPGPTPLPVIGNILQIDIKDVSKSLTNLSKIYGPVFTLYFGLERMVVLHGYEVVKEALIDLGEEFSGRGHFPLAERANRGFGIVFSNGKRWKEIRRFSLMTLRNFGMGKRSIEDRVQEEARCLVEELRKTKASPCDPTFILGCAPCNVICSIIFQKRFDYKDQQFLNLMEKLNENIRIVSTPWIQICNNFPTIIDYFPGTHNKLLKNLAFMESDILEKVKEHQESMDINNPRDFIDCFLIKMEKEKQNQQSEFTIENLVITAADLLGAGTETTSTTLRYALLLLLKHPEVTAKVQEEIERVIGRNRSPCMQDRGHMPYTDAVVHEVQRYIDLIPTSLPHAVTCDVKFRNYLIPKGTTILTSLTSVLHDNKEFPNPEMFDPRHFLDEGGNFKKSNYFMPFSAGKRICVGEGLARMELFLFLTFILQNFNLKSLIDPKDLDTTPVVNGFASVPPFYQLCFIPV
Measles CPE: compounds protecting cells from measles virus cytopathic effect, primary screen, measles RdRp inhibitor project, single point, MLSMR library, absorbance; Measles virus-infected cells, CPE protection; protection (pct of control), % at 4 µM; hit rate 1.5% among 140,000; AID 841, 2007; in the data active = protection mostly above about 24%, no sharp cut-off; inactive = mostly below about 26%
CYP2C9 act: human CYP2C9 activators, primary screen, biochemical, luminescence; Cytochrome P450 2C9 (Homo sapiens), P11712; recombinant CYP2C9, luciferin-H conversion; hits give high values; factor 1 = untreated enzyme, 0 = blocked; activation factor at 5 µM; hit rate 1.4% among 96,000;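 active = activation factor of 2 or more for CYP2C9 at a 5 µM dose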;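 also: 0 = sulfaphenazole-blocked wells and 1 = vehicle-only wells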
CYP2C9 inh: blockers of cytochrome P450 2C9 activity – biochemical, luminescence, ADME assay, primary screen. CYP2C9 Supersomes, luciferin-H conversion. inhibition, % at 5 µM. P11712. hit rate 20% among 96,000;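 active = blocking of liver enzyme CYP2C9 beyond about 50% at 5 µM, limit read from the data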
CYP2C19 inhib: blockers of cytochrome P450 2C19 activity – biochemical, luminescence, ADME assay, primary screen; P33261; hit rate 21% among 96,000; inhibition, % at 5 µM; CYP2C19 Supersomes, luciferin-H EGE luminescence, 30 min;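 active = CYP2C19 inhibition above a set limit at 5 µM in the primary screen, cut at about 50% in these data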;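 also: plate controls were negative control wells for no effect and 2.5 mM tranylcypromine positive control for full effect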
* = called active by the depositor; · = no result given.

SMILES	CYP2C19 activ	Measles CPE	CYP2C9 act	CYP2C9 inh	CYP2C19 inhib
Cc1cccn2cc(-c3ccccc3)nc12	0.9	22	1	0	9
CC(=O)Nc1cccc(-c2csc(Nc3ccc(C)cn3)n2)c1	·	53*	·	·	·
COc1ccc(CCSc2nnc(C3CCCCC3)n2N)cc1	0.4	5	0.5	52*	58*
c1ccc2c(-c3nc(-c4ccncc4)no3)cccc2c1	0.1	13	0.8	23	89*
COc1ccc(NC(=O)c2ccco2)c(OC)c1	0.9	4	1	-2	11
Cc1ccc(-n2c(Cc3cccn3C)nnc2SCC(=O)Nc2ccc3c(c2)OCO3)cc1	0.5	20	0.4	56*	46
Cc1c(NC(=O)CSc2ccc3c(c2)OCCO3)c(=O)n(-c2ccccc2)n1C	1.1	14	1	0	-7
COc1cc(C(=O)Oc2cccc(Nc3ncnc4ccccc34)c2)cc(OC)c1OC	0.5	12	0.4	63*	45
N#C/C(=C\c1cc([N+](=O)[O-])c(N2CCOCC2)cc1N1CCOCC1)c1nc2ccccc2[nH]1	0.1	15	0	97*	91*
Cc1cc(NC(=O)CN2CCN(c3ncccn3)CC2)no1	1.1	1	1	1	-10
CCCC(=O)Nc1sc2c(c1C#N)CCCC2	0.6	3	0.5	50*	44
Cc1nnc(NC(=O)CSC2CCCCC2)s1	0.7	3	0.8	18	27
Cc1[nH]c2c(ccc3ccccc32)c1C1C(CCN)C1(C)C (stereo not drawn)	0.9	7	0.7	31	13
CCn1c(Cc2ccccc2)nnc1SCC(=O)Nc1ccc2c(c1)OCO2	0.4	4	0.5	50	62*
COc1cccc(CNC(=O)c2ccccc2N)c1	0.2	20	0.9	9	78*
COc1ccc(Oc2c(C)oc3cc(OC(=O)N4CCOCC4)ccc3c2=O)cc1	0.9	23	1.1	-7	9
Oc1c(C(Nc2ccccn2)c2ccccn2)ccc2cccnc12 (stereo not drawn)	0.5	·	0.3	67*	48
C=CCn1c(SCC(N)=O)nnc1-c1ccccc1O	0.9	24	1.3	-30	6
Cc1ccccc1NC(=O)OCc1cn(-c2ccc(Cl)cc2)nn1	0.9	6	0.9	5	9
Cc1oc2c(C)c3oc(=O)c4c(c3cc2c1C)CCC4	0.2	4	0.7	28	80*
O=C(CSc1nnc(Cn2c(=O)sc3ccccc32)n1-c1ccccc1)N1CCCC1	·	34	·	·	·
COc1ccc(CCNS(=O)(=O)c2ccc3c(c2)CCN3C(=O)CCC(=O)O)cc1OC	1	3	1	-4	-1
O=C(Nc1ccccc1)N1N=C(c2ccc(F)cc2)CC1c1ccc(F)cc1 (stereo not drawn)	·	25	·	·	·
c1csc(-c2nn[nH]n2)c1	0.1	13	0.6	36	95*
COc1ccc(N(C)S(=O)(=O)c2cccc(C(=O)Nc3ccc(OC)nc3)c2)cc1	·	5	·	·	·
SMILES	CYP2C19 activ	Measles CPE	CYP2C9 act	CYP2C9 inh	CYP2C19 inhib
CCCNC(=O)c1cc(SC)ccc1Cl	1	19	0.9	9	-5
CC(C)=CCc1c(O)ccc(C(=O)Cc2ccccc2)c1O	0.9	17	0.5	46	12
Cc1ccc(NC(=O)N2CCC(c3nc4c(nnn4Cc4cccc(Cl)c4)c(=O)[nH]3)CC2)cc1	0.1	9	0	100*	94*
COc1cc(Cl)c(C)cc1NC(=O)CSc1nnc(-c2ccccn2)n1Cc1ccco1	0.8	24	0.5	50*	16
Cc1ccc(OC(C)c2nnc(N)s2)cc1Cl (stereo not drawn)	0.3	2	0.5	48	68*
COc1cc2c(cc1OC)C1=C(C#N)CN(CC(=O)O)CN1CC2	0.7	3	0.4	57*	27
O=S1(=O)C=C(Sc2nc3cc(Cl)ccc3o2)c2ccccc21	0.3	2	0.9	6	66*
Cc1cccc(C)c1OCC(O)Cn1c2ccccc2c2ccccc21 (stereo not drawn)	0.5	25	0.2	75*	49
